Measurements taken from PubChem BioAssay AID1851 (National Center for Advancing Translational Sciences (NCATS), 2009).
The campaign covered roughly 16,000 compounds. About 5,100 (32%) were called active. About 25% were inconclusive and are not listed. This is one part of the list. Values without a mark were called inactive. Calls come from the whole dose curve; as a rule, active = well fitted curve in the direction sought with a large enough effect; inconclusive = small, poorly fitted or top-dose-only effect, or effect the other way; inactive = no such curve, though single readings can be large or run the other way.

Target: Cytochrome P450 3A4 (Homo sapiens) (UniProt P08684)
Assay: Cytochrome panel assay with activity outcomes
Conditions: recombinant CYP, pro-luciferin dealkylation, luminescence, p450-cyp3a4; series mostly up to 57.1 µM
% is set by controls: 0 for no effect and ±100 for the full control effect.

Cytochrome P450 3A4 (Homo sapiens), sequence (P08684 whole entry, looked up): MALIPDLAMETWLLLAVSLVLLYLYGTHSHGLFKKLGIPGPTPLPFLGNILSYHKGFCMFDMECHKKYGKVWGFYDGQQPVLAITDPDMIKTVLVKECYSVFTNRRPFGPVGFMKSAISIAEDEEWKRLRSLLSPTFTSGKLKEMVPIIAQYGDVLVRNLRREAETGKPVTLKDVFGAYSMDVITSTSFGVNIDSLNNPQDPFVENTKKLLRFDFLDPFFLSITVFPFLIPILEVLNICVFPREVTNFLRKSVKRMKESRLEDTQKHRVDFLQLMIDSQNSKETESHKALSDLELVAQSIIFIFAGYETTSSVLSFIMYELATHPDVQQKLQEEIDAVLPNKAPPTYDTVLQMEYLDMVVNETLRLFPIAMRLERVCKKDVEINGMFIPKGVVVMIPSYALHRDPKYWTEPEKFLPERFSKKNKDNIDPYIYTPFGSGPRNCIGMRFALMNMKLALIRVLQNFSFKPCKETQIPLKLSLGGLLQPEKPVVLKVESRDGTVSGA

Structure (SMILES) | activity, negative = inhibition | AC50
COCC(=O)N1CCC[C@@]2(CCN(Cc3ccccc3OC)C2)C1 |  | inactive
CCOC(=O)c1cn(-c2nc(-c3ccc(Cl)cc3)cs2)c2c(F)c(N3CC(C)OC(C)C3)c(F)cc2c1=O (centres undefined) |  | inactive
CCN(CC)CCNC(=O)c1cc(Cl)c(N)cc1OC |  | inactive
CSc1nc(C)c(CCOC(=O)c2cccc(C)c2)c(=O)[nH]1 |  | inactive
NC(=O)N1c2ccccc2C=Cc2ccccc21 | -8.2% [at 25.6 µM] | 
C=CC[C@@H]1C=C[C@H](O/N=C(\C)CCN2CCc3nc(CC)c(CC)cc3C2)[C@H](CO)O1 | -75.9% [at 11.4 µM] | 
CCC/C=C(\CCC)C(NC(=O)c1ccc(C(F)(F)F)cc1)c1ccccc1 (centres undefined) |  | 15.8 µM (active)
Cc1cccc(Oc2ncnc3onc(C)c23)c1C |  | inactive
Cc1ccc(-n2c(SCC(=O)NCc3ccco3)nc3sc4c(c3c2=O)CC(C)(C)SC4)cc1 |  | 2 µM (active)
CCNC(=O)COC(=O)c1cc(-c2ccc(OC)cc2)nc2ccccc12 |  | 14.1 µM (active)
C=CCNC(=O)/C(=C\c1ccc2c(c1)OCO2)NC(=O)c1ccc(Br)cc1 |  | 0.447 µM (active)
O=C(O)c1cc2ccccc2c(S(=O)(=O)O)c1O | 1.86% [at 11.4 µM] | 
CCCCOC(=O)Nc1ccccc1C(=O)OC | 20.6% [at 11.4 µM] | 
CCC(c1nnnn1CC1CCCO1)N(CCN1CCOCC1)Cc1cc2cc(C)ccc2[nH]c1=O (centres undefined) |  | 15.8 µM (active)
Cc1ccccc1OCC(=O)NC(=S)Nc1ccc(Br)c(C)n1 |  | inactive
ClC(Cl)(Cl)C(N1CCN(c2ccccc2)CC1)N1CCN(c2ccccc2)CC1 | -3.89% [at 11.4 µM] | 
COc1c(O[C@H]2O[C@@H](CO)[C@@H](O)[C@@H](O)[C@@H]2O)cc2c(c1OC)-c1ccc(SC)c(=O)cc1[C@H](NC(C)=O)CC2 |  | inactive
COC(=O)c1c(C)nc2ccccc2c1C(=O)O |  | inactive
Cc1ccccc1CS(=O)(=O)Cc1ccc(C(=O)NCc2cccnc2)o1 |  | 0.891 µM (active)
COC(=O)[C@@H]1C[C@H]1[C@@H](NC(=O)c1cccnc1)c1ccccc1 |  | 10 µM (active)
COc1ccc(C(=O)c2cnc3ccccc3c2-c2ccccc2)cc1 |  | 12.6 µM (active)
CCN(CC)CCCN(Cc1cc2ccc(C)c(C)c2[nH]c1=O)C(=O)NC1CCCCC1 |  | 2.82 µM (active)
N#Cc1cccc(-c2ccc3ncnc(NCc4cccs4)c3c2)c1 |  | 3.16 µM (active)
CCCC[C@@H]1C[C@H]1C(NC(=O)c1cccs1)c1ccccc1C(F)(F)F (some centres undefined) |  | 3.16 µM (active)

Structure (SMILES) | activity, negative = inhibition | AC50
N#Cc1c(-c2ccccc2)no[n+]1[O-] |  | 12.6 µM (active)
CC(C)Nc1nc(Oc2ccc(Cl)cc2)cc(C(F)(F)F)n1 |  | inactive
COc1ccc(OCc2nnc(SCC(=O)N3c4ccccc4Sc4ccc(Cl)cc43)o2)cc1 |  | 3.55 µM (active)
CCN(CCCNC(=O)C1CCN(S(=O)(=O)CC)CC1)c1cccc(C)c1 |  | 11.2 µM (active)
CN(CCCNC(=O)c1cccn2c(=O)c3ccccc3nc12)Cc1ccccc1 |  | 1 µM (active)
Cn1c(=O)c2[nH]c(CCCCc3nc4ccccc4[nH]3)nc2n(C)c1=O | -19% [at 11.4 µM] | 
NC(=O)c1ccccc1-c1nc(-n2ccnc2)c2ccccc2n1 |  | 3.98 µM (active)
O=C(O)c1ccccc1C1c2ccccc2Oc2ccccc21 | 26.1% [at 11.4 µM] | 
CC1=C(\C=C/C(C)=C/C=C\C(C)=C\C(=O)O)C(C)(C)CCC1 | -19.6% [at 25.6 µM] | 
C#CCCCO/N=C1/C[C@@H](O)[C@@H](O)[C@@H]2[C@@H]3C(=O)N(CC)C(=O)[C@H]3CC[C@@H]12 | -23.5% [at 11.4 µM] | 
COc1ccc2[nH]cc(CCNc3ncnc4ccc(-c5c(C)noc5C)cc34)c2c1 |  | 3.16 µM (active)
C[C@@H]1/C=C\CC(=O)OC[C@H](C)C(=O)N2CCC[C@@H]2C(=O)OC1 | -18.8% [at 11.4 µM] | 
O=c1cnc2cnc(N3CCNCC3)nc2n1Cc1ccc(F)cc1 |  | 7.94 µM (active)
Cc1cc(C=O)c(C)n1-c1ccc(N2CCCCC2)c([N+](=O)[O-])c1 |  | inactive
COc1cccc(-c2nc(NCc3cccs3)c3ccccc3n2)c1 |  | 3.16 µM (active)
NC(N)=NC[C@@H]1COC2(CCCCC2)O1 |  | inactive
O=C(O)[C@@H](O)[C@@H](O)[C@@H](O)[C@@H](O)c1nc2ccccc2s1 | -23.6% [at 11.4 µM] | 
COc1cc2nc3c(c([Si](C)(C)C(C)(C)C)c2cc1OC)Cn1c-3cccc1=O |  | 3.98 µM (active)
Cn1cc(-c2nc3cncnc3n(CCN)c2=O)c2ccccc21 |  | 12.6 µM (active)
O=C(CCCCC(=O)Nc1c(I)cc(I)c(C(=O)O)c1I)Nc1c(I)cc(I)c(C(=O)O)c1I | -16% [at 25.6 µM] | 
COc1cccc(/C=N/NC(=O)C(=O)NCc2cccnc2)c1 | -8.44% [at 2.29 µM] | 
CCCC[C@@H]1C[C@H]1C(NC(=O)c1ccc(-c2ccccc2)cc1)c1ccc(-c2ccccc2)cc1 (some centres undefined) |  | inactive
O=C(c1cc(Br)ccc1O)c1cc(Br)ccc1O | -18.8% [at 11.4 µM] | 
CC(N)=NCCCC[C@H](N)C(=O)O |  | inactive

Structure (SMILES) | activity, negative = inhibition | AC50
CC1=CC2=NC(=O)CC(C)(C(=O)N(CC(=O)NC(C)(C)C)Cc3cccs3)N2C=C1 (centres undefined) |  | inactive
CCN(CC)CCN1C(=O)c2cccc3cc(N)cc(c23)C1=O | -14.7% [at 11.4 µM] | 
COc1ccc(OC)c(CNC(=O)CCNC(=O)Cn2ccc3ccccc3c2=O)c1 | 5.01% [at 2.29 µM] | 
COc1ccc(-n2c(C)nn(C)c2=O)cc1 |  | inactive
CCOc1cccc(/C(O)=C2/C(=O)C(=O)N(Cc3cccnc3)C2c2ccco2)c1 (centres undefined) |  | 12.6 µM (active)
O=C(O)CNc1ccc(C(=O)O)cc1 | -7.89% [at 11.4 µM] | 
CC(C)Oc1cccc(-n2c(CCc3c[nH]c4ccc(Br)cc34)nc3ccccc3c2=O)c1 |  | 3.98 µM (active)
COCCN1C(=O)C(=O)/C(=C(/O)c2cccc(OC)c2)C1c1ccc(C)o1 (centres undefined) |  | inactive
CC(=O)c1c(C)[nH]c(C(=O)COc2ccc(C#N)cc2)c1C |  | 3.16 µM (active)
O=c1[nH]c2cc(Br)cnc2nc1/C=C(\O)c1ccc(F)cc1 |  | 5.01 µM (active)
Cc1cccc(C)c1NC(=O)[C@H](C)N |  | inactive
CC(C)(C)C(=O)[C@H]([C@@H](c1ccccc1)N1CCOCC1)N1CCOCC1 |  | 2.51 µM (active)
CC(C)NCC[C@@H](O)c1cc2ccccc2o1 | -4.13% [at 11.4 µM] | 
COc1ccc2nc(NC(=O)C3CCN(S(=O)(=O)c4cccc5nsnc45)CC3)sc2c1 |  | 14.1 µM (active)
CCOc1ccc(NC(=O)c2ccc(Br)o2)c([N+](=O)[O-])c1 | 0.495% [at 2.29 µM] | 
CCCS(=O)(=O)N1CCCC(C(=O)NCC2CCCO2)C1 (centres undefined) |  | inactive
CC[N+](CC)(CC)CCOc1ccc(/C=C\c2ccccc2)cc1 |  | inactive
CCOC(=O)C1(C(=O)O)NC(=O)CC1c1ccccc1 (centres undefined) |  | inactive
CN1CCN(c2ncnc3ccc(-c4ccccc4C#N)cc23)CC1 |  | 15.8 µM (active)
COC(=O)c1[nH]c2cccc(OC)c2c1NC(=O)CN(C)CC1OCCO1 |  | inactive
CCOc1ccc(OCc2ccc(C(=O)NCc3cccnc3)o2)cc1 |  | 2.82 µM (active)
Fc1ccc2nc3[nH]c4ccccc4c3nc2c1 |  | 14.1 µM (active)
CCOc1ccc(CCNC(=O)C2CCN(S(=O)(=O)CC)CC2)cc1OCC |  | 7.08 µM (active)
CCCN1CCC(=NNC(=O)c2ccc(Br)o2)CC1 | 11.6% [at 2.29 µM] | 

Structure (SMILES) | activity, negative = inhibition | AC50
O=c1c2cc(Br)ccc2[nH]c(=S)n1Cc1cccnc1 |  | 0.398 µM (active)
CN(C)Cc1c[nH]c2nc[nH]c(=O)c12 | -2.68% [at 11.4 µM] | 
CCOc1ccc(-c2nnn(CC(=O)Nc3cc(OC)ccc3OC)n2)cc1OCC |  | 3.55 µM (active)
CN(C)c1ccc(-c2nccc(NCc3ccccc3)n2)cc1 |  | 7.94 µM (active)
COc1ccccc1-c1nccc(NC2CCNCC2)n1 |  | inactive
COc1ccccc1-c1cncnc1NCc1cnc(C)cn1 |  | 1.26 µM (active)
O=C(c1cccc(F)c1)N1CCC[C@@]2(CCN(C(c3ccccc3)c3ccccc3)C2)C1 |  | 3.98 µM (active)
CC1(C)S[C@@H]2[C@H](NC(=O)[C@@H](NC(=O)N3CCNC3=O)c3ccccc3)C(=O)N2[C@H]1C(=O)O | 0.608% [at 25.6 µM] | 
c1ccc(CNc2ncncc2-c2ccoc2)cc1 |  | 2 µM (active)
CC1(C)[C@@H]2CC[C@]1(C)[C@@H](OC(=O)/C=C\c1ccccc1)C2 | -9.57% [at 11.4 µM] | 
O=C(O)CP(=O)(O)O |  | inactive
CC1CCCCN1c1nc(-c2ccncc2)nc2ccccc12 (centres undefined) |  | 0.631 µM (active)
COc1cccc([C@H](O)Cn2cc(-c3ccc(CON=C(C)C)cc3)nn2)c1 | -19.8% [at 11.4 µM] | 
N[C@H](C(=O)O)c1cc(O)cc(O)c1 |  | 12.6 µM (active)
FC(F)(F)c1ccccc1-c1nccc(NCCN2CCOCC2)n1 |  | 15.8 µM (active)
O=C(O)CC[C@]1(C(=O)O)CCC(=O)c2ccccc21 | -0.615% [at 11.4 µM] | 
COC(=O)c1c(NC(=O)C(C)(C)C)sc2c1C(C(=O)OC)CC2 (centres undefined) |  | inactive
CC(=O)Nc1ccc(NC2=Nc3ccccc3N3C2=Nc2c(c(C)nn2-c2ccccc2)C3c2ccccc2)cc1 (centres undefined) |  | inactive
COCCNc1ccnc(-c2ccccc2C)n1 |  | inactive
CC(C)NC(=O)N1CCC2(CC1)CCN(C(=O)c1ccco1)CC2 |  | inactive
COc1ccc([C@@H]2CC(=O)c3c(O)cc(O[C@H]4O[C@@H](CO[C@H]5O[C@@H](C)[C@@H](O)[C@@H](O)[C@@H]5O)[C@@H](O)[C@@H](O)[C@@H]4O)cc3O2)cc1O | -1.85% [at 25.6 µM] | 
CS(=O)(=O)c1nc2ccccc2n1Cc1ccccc1 |  | inactive
